# Data as given in the supplement of paper PMC10849652.
# Of roughly 7,900 targets only a part is listed; those with a hit were picked by preference. About 0.6% of all pairs of compound and target were hits. Unmarked numbers belong to inactive results.
# Legend:
# Assay in all cases: log2 fold change, soluble protein after heating vs DMSO (PISA); higher = thermal stabilisation; K562 cells, 10 uM, 30 min; active = over 0.2 and 3.5 SD of the protein, either way, in both replicates (recomputed)
# [1] = compound: C#Cc1cccc(Nc2ncnc3cc(OCCOC)c(OCCOC)cc23)c1 [erlotinib]
# Outline: (§1)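 Thermal stability values are relative to control samples and come from duplicates. They are expressed as log2 fold changes. For measurement, K562 cells (2×10^6 cells/mL) received 10 μM compound for 30 min, and aliquots were heated for 3 min over 48°C-58°C, pooled, and extracted at 4°C in PBS with 0.5% NP-40. Soluble protein, the supernatant after 21,000xg for 90 min, was quantified by TMTpro 16plex LC-MS/MS with equalised channel sums.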
# [2] = compound: C/C(=N\NC(=O)C1=CC(=CC=C1)S(=O)(=O)N2CCOCC2)/C3=C(C=CC(=C3)Cl)O
# Outline: as §1
# [3] = compound: C1=CC(=C(C=C1Cl)C2=NC3=NC=CN=C3C(=N2)NC4=CC=NC=C4)F
# Outline: as §1
# [4] = compound: C1=CC(=CC=C1C2=NC3=C(N2)C=C(C=C3)C(=O)N)OC4=CC=C(C=C4)Cl
# Outline: as §1
# [5] = compound: C1=CC2=C(C=CC(=C2)/C=C\3/C(=O)NC(=NCC4=CC=CS4)S3)N=C1
# Outline: as §1
# [6] = compound: C1=CC2=NC=CN=C2C=C1/C=C/3\C(=O)NC(=O)S3
# Outline: as §1
# [7] = compound: C1=CC=C(C=C1)C2=NC(=C(N2)C3=CC=NC=C3)C4=CC(=C(C=C4)Cl)O
# Outline: as §1
# [8] = compound: C1=CC=C2C(=C1)C3=NNC4=CC=CC(=C43)C2=O
# Outline: as §1
# [9] = compound: C1CCN(C1)C(=O)NC2=CC=CC(=C2)NC3=NC=C(C(=N3)NCCC4=CN=CN4)Br
# Outline: as §1
# [10] = compound: C1CN(CCC1(CC2=CC=C(C=C2)Cl)N)C3=NC=NC4=C3C=CN4
# Outline: as §1
# [11] = compound: C1COCCN1CCN2C3=CC=CC=C3N=C2NC(=O)C4=CC(=CC=C4)[N+](=O)[O-] [IRAK-1-4 Inhibitor I]
# Outline: as §1
# [12] = compound: C=CC(=O)N1CCC[C@@H](n2nc(-c3ccc(Oc4ccccc4)cc3)c3c(N)ncnc32)C1 [ibrutinib]
# Outline: as §1
# [13] = compound: CC(=O)c1cnc2ccc(-c3cc(Cl)c(O)c(Cl)c3)nc2c1N[C@H]1CC[C@H](CN(C)C)CC1
# Outline: as §1
# [14] = compound: CC(C)(C)Cn1c(N)nc2ccc(-c3[nH]c(C(C)(C)C)nc3-c3ccc(F)cc3)nc21 [ralimetinib]
# Outline: as §1
# [15] = compound: CC(C)(O)CC(=O)NCCn1ccc2ncnc(Nc3ccc(Oc4cccc(C(F)(F)F)c4)c(Cl)c3)c21
# Outline: as §1
# [16] = compound: CC(C)C1=C2N=C(C=C(N2N=C1)NCC3=CC=CC=C3)NCCCCCCN
# Outline: as §1
# [17] = compound: CC(C)C[C@@H](C=O)NC(=O)[C@H](CC(C)C)NC(=O)[C@H](CC(C)C)NC(=O)OCc1ccccc1
# Outline: as §1
# [18] = compound: CC(C)N(C[C@H]1O[C@@H](n2cnc3c(N)ncnc32)[C@H](O)[C@@H]1O)[C@H]1C[C@@H](CCc2nc3cc(C(C)(C)C)ccc3[nH]2)C1 [pinometostat]
# Outline: as §1
# [19] = compound: CC1=C(C(CC(=O)N1)C2=CC=C(C=C2)C(F)(F)F)C(=O)NC3=C(C=C4C(=C3)C=NN4)F
# Outline: as §1
# [20] = compound: CC1=C(C2=C(C=C1)C(=O)C3=CC=CC=C3N2CCCN)C
# Outline: as §1
# UniProt Q9UHB6, sequence (Q9UHB6 whole entry, looked up): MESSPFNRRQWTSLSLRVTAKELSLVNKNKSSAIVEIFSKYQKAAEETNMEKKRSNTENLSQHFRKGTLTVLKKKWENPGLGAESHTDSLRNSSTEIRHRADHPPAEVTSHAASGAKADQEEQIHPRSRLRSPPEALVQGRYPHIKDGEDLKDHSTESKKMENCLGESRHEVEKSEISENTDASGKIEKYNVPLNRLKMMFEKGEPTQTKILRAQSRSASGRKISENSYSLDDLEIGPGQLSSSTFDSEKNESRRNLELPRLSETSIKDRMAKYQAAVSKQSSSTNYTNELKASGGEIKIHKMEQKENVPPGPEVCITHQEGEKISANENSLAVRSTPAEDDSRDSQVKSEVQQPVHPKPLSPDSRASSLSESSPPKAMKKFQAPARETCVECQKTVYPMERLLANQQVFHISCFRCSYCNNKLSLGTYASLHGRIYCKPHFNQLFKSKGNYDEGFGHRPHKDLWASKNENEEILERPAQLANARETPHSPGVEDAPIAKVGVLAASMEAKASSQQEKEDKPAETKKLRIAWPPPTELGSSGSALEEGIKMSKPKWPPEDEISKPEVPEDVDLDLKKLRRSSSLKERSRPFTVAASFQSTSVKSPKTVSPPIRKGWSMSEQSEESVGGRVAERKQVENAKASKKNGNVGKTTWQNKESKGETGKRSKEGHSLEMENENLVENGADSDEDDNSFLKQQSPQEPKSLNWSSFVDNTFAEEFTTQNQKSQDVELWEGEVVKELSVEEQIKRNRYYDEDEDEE
# UniProt Q7Z4S6, sequence (Q7Z4S6 whole entry, looked up): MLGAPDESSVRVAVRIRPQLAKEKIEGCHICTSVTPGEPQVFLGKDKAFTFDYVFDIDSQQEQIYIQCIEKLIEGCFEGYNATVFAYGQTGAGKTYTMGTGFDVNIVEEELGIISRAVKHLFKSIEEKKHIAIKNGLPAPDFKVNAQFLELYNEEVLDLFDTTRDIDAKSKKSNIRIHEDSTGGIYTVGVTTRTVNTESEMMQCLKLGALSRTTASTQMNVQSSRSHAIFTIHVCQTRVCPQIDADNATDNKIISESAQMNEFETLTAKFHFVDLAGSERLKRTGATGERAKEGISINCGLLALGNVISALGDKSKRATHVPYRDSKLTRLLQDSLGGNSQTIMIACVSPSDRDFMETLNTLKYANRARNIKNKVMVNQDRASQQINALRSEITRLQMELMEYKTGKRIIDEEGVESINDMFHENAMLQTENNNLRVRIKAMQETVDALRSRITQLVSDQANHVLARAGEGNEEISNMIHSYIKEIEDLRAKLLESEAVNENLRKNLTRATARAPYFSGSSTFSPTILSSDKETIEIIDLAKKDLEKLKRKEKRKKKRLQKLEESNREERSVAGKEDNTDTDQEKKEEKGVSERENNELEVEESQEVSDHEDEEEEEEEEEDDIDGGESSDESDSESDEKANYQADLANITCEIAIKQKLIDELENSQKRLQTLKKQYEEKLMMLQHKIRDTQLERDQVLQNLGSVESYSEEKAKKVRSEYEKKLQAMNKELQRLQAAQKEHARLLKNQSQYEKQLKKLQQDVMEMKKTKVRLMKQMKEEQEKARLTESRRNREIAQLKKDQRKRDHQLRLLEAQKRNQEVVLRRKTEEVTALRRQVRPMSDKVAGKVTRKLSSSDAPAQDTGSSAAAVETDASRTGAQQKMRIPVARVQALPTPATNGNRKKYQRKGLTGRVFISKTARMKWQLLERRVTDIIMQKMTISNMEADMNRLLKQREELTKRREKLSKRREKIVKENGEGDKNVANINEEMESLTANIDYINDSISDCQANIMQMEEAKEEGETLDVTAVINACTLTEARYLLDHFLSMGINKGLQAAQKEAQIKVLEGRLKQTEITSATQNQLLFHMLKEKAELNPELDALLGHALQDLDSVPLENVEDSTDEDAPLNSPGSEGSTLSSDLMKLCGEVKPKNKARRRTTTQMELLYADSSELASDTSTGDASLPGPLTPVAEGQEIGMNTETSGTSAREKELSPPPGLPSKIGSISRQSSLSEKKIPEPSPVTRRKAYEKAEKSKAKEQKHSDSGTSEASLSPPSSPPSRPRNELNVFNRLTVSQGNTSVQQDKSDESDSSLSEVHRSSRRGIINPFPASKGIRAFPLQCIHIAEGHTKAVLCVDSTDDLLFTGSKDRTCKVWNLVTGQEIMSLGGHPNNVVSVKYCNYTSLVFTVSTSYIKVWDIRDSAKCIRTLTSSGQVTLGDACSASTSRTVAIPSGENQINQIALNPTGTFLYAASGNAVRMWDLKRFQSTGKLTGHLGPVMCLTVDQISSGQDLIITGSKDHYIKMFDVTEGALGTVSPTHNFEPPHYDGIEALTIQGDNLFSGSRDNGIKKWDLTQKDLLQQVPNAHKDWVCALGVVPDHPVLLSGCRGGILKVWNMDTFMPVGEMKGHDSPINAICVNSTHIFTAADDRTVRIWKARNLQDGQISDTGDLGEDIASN
# UniProt Q9Y2E5, sequence (Q9Y2E5 whole entry, looked up): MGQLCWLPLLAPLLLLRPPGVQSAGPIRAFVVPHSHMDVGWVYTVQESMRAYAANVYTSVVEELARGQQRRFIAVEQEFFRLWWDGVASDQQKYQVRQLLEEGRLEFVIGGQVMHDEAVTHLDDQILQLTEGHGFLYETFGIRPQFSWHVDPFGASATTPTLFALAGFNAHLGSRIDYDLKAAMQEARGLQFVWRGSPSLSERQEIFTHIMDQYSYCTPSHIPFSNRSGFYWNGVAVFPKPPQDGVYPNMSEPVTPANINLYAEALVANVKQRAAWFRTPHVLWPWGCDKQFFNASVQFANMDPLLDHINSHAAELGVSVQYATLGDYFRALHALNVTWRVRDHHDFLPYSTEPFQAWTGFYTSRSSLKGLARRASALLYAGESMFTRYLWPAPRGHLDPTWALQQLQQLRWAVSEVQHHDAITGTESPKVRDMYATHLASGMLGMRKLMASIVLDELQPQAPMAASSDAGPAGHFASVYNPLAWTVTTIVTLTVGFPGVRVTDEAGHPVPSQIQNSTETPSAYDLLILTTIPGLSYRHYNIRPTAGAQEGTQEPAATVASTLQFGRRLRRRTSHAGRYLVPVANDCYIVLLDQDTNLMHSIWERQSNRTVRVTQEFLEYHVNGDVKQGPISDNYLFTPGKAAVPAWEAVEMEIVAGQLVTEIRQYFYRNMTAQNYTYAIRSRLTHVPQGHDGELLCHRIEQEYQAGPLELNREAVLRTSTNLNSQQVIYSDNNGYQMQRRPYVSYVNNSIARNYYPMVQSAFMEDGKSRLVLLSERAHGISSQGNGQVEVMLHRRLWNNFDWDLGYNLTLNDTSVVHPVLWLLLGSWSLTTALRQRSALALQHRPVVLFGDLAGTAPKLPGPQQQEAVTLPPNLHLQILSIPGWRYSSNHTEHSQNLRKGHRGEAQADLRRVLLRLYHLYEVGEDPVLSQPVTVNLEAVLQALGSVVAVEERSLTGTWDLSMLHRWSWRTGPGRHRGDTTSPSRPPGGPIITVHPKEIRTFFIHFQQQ
# UniProt Q9BPX6, sequence (Q9BPX6 whole entry, looked up): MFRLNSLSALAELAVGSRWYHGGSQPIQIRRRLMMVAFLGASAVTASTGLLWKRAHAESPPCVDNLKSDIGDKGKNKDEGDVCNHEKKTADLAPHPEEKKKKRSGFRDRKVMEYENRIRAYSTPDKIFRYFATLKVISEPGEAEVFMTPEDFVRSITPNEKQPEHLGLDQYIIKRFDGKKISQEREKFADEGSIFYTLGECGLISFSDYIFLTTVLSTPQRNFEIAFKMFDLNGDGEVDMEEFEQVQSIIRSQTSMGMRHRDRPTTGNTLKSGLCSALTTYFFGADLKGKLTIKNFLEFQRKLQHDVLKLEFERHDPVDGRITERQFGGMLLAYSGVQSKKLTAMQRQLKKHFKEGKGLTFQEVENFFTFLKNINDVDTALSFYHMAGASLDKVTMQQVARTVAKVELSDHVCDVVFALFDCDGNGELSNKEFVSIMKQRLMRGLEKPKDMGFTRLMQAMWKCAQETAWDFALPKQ
# UniProt Q96GA3, sequence (Q96GA3 whole entry, looked up): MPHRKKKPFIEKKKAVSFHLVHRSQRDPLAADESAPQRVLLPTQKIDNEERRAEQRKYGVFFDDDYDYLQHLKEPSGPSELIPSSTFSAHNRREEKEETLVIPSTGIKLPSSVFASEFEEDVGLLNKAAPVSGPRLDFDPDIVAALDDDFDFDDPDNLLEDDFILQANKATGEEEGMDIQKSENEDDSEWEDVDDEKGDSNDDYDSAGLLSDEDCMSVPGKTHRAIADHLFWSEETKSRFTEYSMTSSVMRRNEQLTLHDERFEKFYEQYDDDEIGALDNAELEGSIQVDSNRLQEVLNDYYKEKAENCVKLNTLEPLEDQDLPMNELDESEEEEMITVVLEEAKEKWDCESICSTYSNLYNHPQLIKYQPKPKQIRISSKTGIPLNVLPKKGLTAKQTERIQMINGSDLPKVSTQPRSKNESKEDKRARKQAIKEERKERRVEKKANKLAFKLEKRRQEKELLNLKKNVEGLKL
# UniProt Q9BRT3, sequence (Q9BRT3 whole entry, looked up): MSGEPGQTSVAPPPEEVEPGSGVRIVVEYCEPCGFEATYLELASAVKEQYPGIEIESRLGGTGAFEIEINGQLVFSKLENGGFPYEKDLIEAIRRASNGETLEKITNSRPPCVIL
# UniProt Q13422, sequence (Q13422 whole entry, looked up): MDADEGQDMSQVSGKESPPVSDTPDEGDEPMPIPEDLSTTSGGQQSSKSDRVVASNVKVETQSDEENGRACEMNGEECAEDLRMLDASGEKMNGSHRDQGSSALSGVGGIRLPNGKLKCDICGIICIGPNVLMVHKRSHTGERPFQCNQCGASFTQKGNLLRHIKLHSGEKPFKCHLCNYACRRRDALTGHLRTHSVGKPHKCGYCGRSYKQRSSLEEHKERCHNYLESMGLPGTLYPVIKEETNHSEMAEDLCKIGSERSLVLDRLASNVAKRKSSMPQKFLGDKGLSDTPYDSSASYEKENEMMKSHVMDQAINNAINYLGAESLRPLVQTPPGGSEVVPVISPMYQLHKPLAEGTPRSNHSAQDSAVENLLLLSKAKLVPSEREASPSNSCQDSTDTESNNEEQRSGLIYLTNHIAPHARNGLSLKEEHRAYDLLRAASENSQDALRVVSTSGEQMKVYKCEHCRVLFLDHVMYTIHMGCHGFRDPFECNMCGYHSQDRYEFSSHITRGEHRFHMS
Target,log2 fold change [1],log2 fold change [2],log2 fold change [3],log2 fold change [4],log2 fold change [5],log2 fold change [6],log2 fold change [7],log2 fold change [8],log2 fold change [9],log2 fold change [10],log2 fold change [11],log2 fold change [12],log2 fold change [13],log2 fold change [14],log2 fold change [15],log2 fold change [16],log2 fold change [17],log2 fold change [18],log2 fold change [19],log2 fold change [20]
IKZF1 (UniProt Q13422),-0.005,-0.018,-0.008,0.002,-0.015,0.019,-0.069,0.144,0.051,0,-0.017,0.041,-0.069,-0.036,-0.015,-0.016,0.011,0.01,0.02,0.275
LTV1 (UniProt Q96GA3),-0.079,-0.073,-0.275,0.041,-0.037,0.013,-0.055,0.046,0.143,-0.284,-0.101,-0.009,0.224,0.134,0.001,-0.233,0.104,0.249,-0.005,-0.726 (active)
LIMA1 isoform 4 (UniProt Q9UHB6),-0.015,-0.062,-0.039,0.069,0.038,-0.015,0.022,0.054,0,-0.039,-0.031,0.033,-0.267 (active),0.011,0.114,0.206,-0.03,0.006,0.079,0.049
KIF21A isoform 4 (UniProt Q7Z4S6),0.017,0.056,-0.043,-0.016,-0.023,0.006,-0.075,-0.065,-0.144,-0.233,-0.025,-0.053,-0.054,0.035,-0.062,-0.009,0.084,0.144,0.01,0.096
MICU1 isoform 3 (UniProt Q9BPX6),-0.02,-0.026,-0.022,0.002,-0.009,0.007,-0.054,0.008,0.013,-0.015,0,-0.009,-0.025,0.007,-0.016,-0.285 (active),0.08,0.076,0.067,0.09
MIEN1 (UniProt Q9BRT3),0.023,0.048,0.046,-0.02,0.033,0.099,0.035,-0.065,0.024,-0.076,0.105,-0.029,-0.051,-0.075,-0.091,0.074,-0.036,0.019,0.004,0.045
MAN2B2 (UniProt Q9Y2E5),-0.035,0.005,-0.008,-0.003,0.076,0.025,-0.07,0.063,-0.02,-0.186,0.086,-0.079,-0.171,0.029,-0.033,-0.078,0.043,0.089,0.064,-0.048
